Experimental findings from PubChem BioAssay (NCATS) are described below.

Records with an inconclusive call do not appear. Activity calls are given as the source filed them. Unless noted, calls come from the whole dose curve; as a rule, active = well fitted curve in the direction sought with a large enough effect; inconclusive = small, poorly fitted or top-dose-only effect, or another doubt; inactive = no such curve, though single readings can be large; an effect the other way counts as inactive or inconclusive.

Experiment [1] concerns the target Lysosomal acid glucosylceramidase (Homo sapiens) (UniProt P04062). The experiment can be described thus: Glucocerebrosidase-p2 (AID 348; in the data active = potency below about 10 µM; note: potency is the fitted concentration of half-maximal effect). Conditions: purified GBA, blue fluorogenic substrate, 40 min. A digest of the protocol: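 Compounds titrated from 0.6 nM upwards against 0.2 nM enzyme in pH 5.9 citric acid/KH2PO4, taurocholate, tween-20; blue fluorogenic substrate 80 uM, 40 min room temperature, stopped and read Ex 365/Em 440 for AC50.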

A short description of experiment [2]: AP1 Signaling Pathway (AID 357; active = well fitted curve in either direction with a large enough effect, not every such curve was filed as active; note: % is set by controls: 0 for no effect and ±100 for the full control effect). Conditions: ME-180 AP-1-bla reporter, EGF-induced, beta-lactamase ratio, 5 h; at 7.69 µM (top of the series) unless noted. The method, boiled down: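 Read-out was the 460nm/530nm emission ratio (excitation 405nm) after CCF4 loading for 2.5 hours at room temperature. Cells carried an AP-1-driven beta-lactamase reporter, were stimulated with EC50 EGF plus compound for 5 hours, and AC50 values came from titrations.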

Experiment [3] addresses Cytochrome P450 1A2 (Homo sapiens) (UniProt P05177). Kind of experiment: p450-cyp1a2 (AID 410; calls by dose curve; note: potency is the fitted concentration of half-maximal effect). Conditions: recombinant CYP1A2, luciferin-ME demethylation, luminescence; series mostly up to 57 µM. The method, boiled down: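 Luminescent readout of luciferin formed from Luciferin-ME by human CYP1A2; data normalized against complete inhibition by 57 uM furafylline. Enzyme 20nM, substrate 100uM at Km, 100mM KPO4 buffer, 60 min reaction at room temperature.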

Experiment [4] in a line: NFAT Signaling Pathway (AID 444; active = well fitted curve in either direction with a large enough effect, not every such curve was filed as active;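 note: carbachol stimulus at about its EC50 of 1 µM final; % is set by controls: 0 for no effect and ±100 for the full control effect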). Conditions: Jurkat NFAT-bla M1, carbachol, beta-lactamase ratio, 5 h; at 7.69 µM (top of the series) unless noted. A digest of the protocol:
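Jurkat cells with NFAT-driven β-lactamase reporter and co-expressed M1 receptor, stimulated with carbachol (final 1 uM, ~EC50), compound titration, 5 h at 37 °C. CCF4 loaded 1 h at RT; 460/530 nm ratio gave %activity and AC50.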

The nature of experiment [5]: Stat Signaling Pathway (AID 446; active = well fitted curve in either direction with a large enough effect, not every such curve was filed as active;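 note: ME-180 cervical cancer cells given 40 pM IL-6 alongside compound; SIE-controlled beta-lactamase reporter measured as 460/530 nm FRET emission ratio; % is set by controls: 0 for no effect and ±100 for the full control effect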). Conditions: ME-180 SIE beta-lactamase reporter, IL-6 stimulated, 5 h; at 7.69 µM (top of the series) unless noted. The method, boiled down: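 ME-180 cells carrying a SIE-driven beta-lactamase reporter are stimulated with 40 pM IL-6 for 5 h at 37C in the presence of compound. The 460/530 nm FRET substrate ratio is read after 2.5 h at RT. Data are normalised to 300 pM IL-6 and to 125 nM JAK inhibitor controls.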

For experiment [6], the target named is Glucocorticoid receptor (Homo sapiens) (UniProt P04150). Kind of experiment: GR-GFP Redistribution (AID 450;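 active = compounds whose dose series gives a full or clear partial fitted curve of increased nuclear translocation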; note: potency is the fitted concentration of half-maximal effect). Conditions: U2OS GR-GFP nuclear translocation, laser cytometry, 2 h.
Glucocorticoid receptor (Homo sapiens), sequence (P04150 whole entry, looked up): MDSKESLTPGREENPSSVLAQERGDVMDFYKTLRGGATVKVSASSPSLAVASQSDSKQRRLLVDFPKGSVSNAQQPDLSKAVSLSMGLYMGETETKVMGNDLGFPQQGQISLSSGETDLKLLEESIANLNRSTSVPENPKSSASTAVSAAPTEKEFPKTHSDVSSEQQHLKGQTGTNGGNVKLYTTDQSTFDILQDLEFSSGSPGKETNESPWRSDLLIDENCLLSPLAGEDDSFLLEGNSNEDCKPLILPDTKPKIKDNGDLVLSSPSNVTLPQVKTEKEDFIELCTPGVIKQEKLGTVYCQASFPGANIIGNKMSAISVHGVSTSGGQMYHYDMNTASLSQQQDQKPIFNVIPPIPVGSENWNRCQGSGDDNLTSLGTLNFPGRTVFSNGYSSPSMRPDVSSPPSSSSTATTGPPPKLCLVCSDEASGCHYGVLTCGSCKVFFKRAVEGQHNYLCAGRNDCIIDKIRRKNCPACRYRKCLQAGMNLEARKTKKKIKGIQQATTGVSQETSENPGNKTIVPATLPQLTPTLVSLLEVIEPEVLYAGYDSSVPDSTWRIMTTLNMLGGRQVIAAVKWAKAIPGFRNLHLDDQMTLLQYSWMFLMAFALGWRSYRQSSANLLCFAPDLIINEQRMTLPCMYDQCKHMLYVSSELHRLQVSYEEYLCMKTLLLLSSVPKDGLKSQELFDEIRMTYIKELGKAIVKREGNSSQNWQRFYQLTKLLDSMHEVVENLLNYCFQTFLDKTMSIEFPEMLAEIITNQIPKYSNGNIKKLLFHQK
For experiment [7] the target is unchanged. Kind of experiment: GR-EFC Redistribution (AID 451; calls by dose curve; note: potency is the fitted concentration of half-maximal effect). As to conditions: CHO-K1 GR-EFC translocation, beta-gal luminescence, 2 h. The method, boiled down:
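CHO-K1 cells expressing nuclear EA and GR-ED fragments of b-gal; compounds titrated up to 46 uM final, 2 h at 37 C. GR nuclear translocation read as complemented b-gal luminescence after 1 h RT detection.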

The target of experiment [8] is Mitogen-activated protein kinase 10 (Mus musculus) (UniProt Q61831). Kind of experiment: JNK3 AlphaScreen Assay (AID 530; active = well fitted curve in either direction with a large enough effect, not every such curve was filed as active;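 note: kinase came from lysate of stimulated human HepG2 cells; signal reports phosphorylation of biotinylated GST-cJun 1-79 at Ser73 with 10 µM ATP; % is set by controls: 0 for no effect and ±100 for the full control effect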). As to conditions: JNK3 lysate, c-Jun phosphorylation; series mostly up to 57.1 µM. The method, boiled down: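 Pre-activated (IL-1β/TNFα) JNK3 in HepG2 lysates phosphorylates biotin-GST-cJun(1-79), 10 uM ATP; anti-phospho-cJun(Ser73) AlphaScreen read at room temperature, pH 7.6 Tris buffer. Compounds pre-incubated 15 min as titrations.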

Experiment [9] deals with 3',5'-cyclic-AMP phosphodiesterase 4B (Homo sapiens) (UniProt Q07343). The experiment can be described thus: qHTS Assay for Inhibitors of PDE-IV (AID 607; active = well fitted activation curve with a large enough effect in the main read-out, with a control signal flat, not every such curve was filed as active; note: % of control where 0% means no effect). As to conditions: HEK293 ACTOne CNG channel cells, membrane potential fluorescence; series mostly up to 22.9 µM. The method, boiled down:
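HEK293 ACTOne cells with CNG channel (1000/well), endogenous PDE4; membrane potential dye, compounds up to 22.9 uM final. Fluorescence Ex 535/Em 590; RO 20-1724 (100 uM final) as reference.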
For orientation: Quantitative high-throughput screening tests each substance at several concentrations.

In experiment [10] the target is Cytochrome P450 3A4 (Homo sapiens) (UniProt P08684). Kind of experiment: qHTS Assay for Inhibitors and Substrates of Cytochrome P450 3A4 (AID 884). Note: potency is the fitted concentration of half-maximal effect; nearly all actives have a fitted effect of over 50% in size. As to conditions: recombinant CYP3A4, Luciferin-PPXE luminescence; series mostly up to 57.1 µM. The method, boiled down: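 20 nM human CYP3A4 with 25 uM Luciferin-PPXE (at KM) in 200 mM KPO4, preincubated 10 min with compound; NADPH regeneration started a 60 min RT reaction. Luciferin detected by luminescence, normalized to 57 uM ketoconazole as full inhibition.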
Cytochrome P450 3A4 (Homo sapiens), sequence (P08684 whole entry, looked up): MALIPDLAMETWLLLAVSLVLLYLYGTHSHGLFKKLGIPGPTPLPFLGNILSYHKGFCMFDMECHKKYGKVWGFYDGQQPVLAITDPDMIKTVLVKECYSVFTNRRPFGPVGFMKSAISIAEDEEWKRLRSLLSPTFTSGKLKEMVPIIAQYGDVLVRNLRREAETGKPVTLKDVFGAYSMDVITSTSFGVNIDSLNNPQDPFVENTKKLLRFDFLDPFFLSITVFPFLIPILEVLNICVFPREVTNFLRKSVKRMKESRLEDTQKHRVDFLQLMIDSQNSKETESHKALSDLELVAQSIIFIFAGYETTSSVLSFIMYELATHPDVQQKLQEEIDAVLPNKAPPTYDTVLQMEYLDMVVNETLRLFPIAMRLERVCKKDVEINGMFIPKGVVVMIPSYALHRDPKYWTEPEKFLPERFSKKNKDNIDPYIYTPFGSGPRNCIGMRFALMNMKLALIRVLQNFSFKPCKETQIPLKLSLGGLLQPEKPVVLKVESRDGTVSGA

Experiment [11] has the same target. The experiment can be described thus: qHTS Assay for Activators of Cytochrome P450 3A4 (AID 885). Note: nearly all actives have a fitted effect of over 65% in size. As to conditions: recombinant CYP3A4, Luciferin-PPXE luminescence, 60 min; series mostly up to 57.1 µM. A digest of the protocol: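 Human CYP3A4 (20 nM) with Luciferin-PPXE at 25 uM (its KM) in 200 mM KPO4; 10 min compound preincubation, then NADPH regeneration and 60 min reaction at RT. Luciferin read by luminescence; normalized to 57 uM ketoconazole full inhibition.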

A short description of experiment [12]: qHTS Assay for Lipid Storage Modulators (AID 1519; calls by dose curve). As to conditions: Drosophila S3 cells, BODIPY lipid droplet/cell ratio, laser cytometry, cells loaded with oleic acid; for activity change, negative = inhibition: at 57.5 µM (top of the series). A digest of the protocol:
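Cells seeded at 5,000 per well were treated with compounds over a concentration series and loaded with oleic acid (400 uM, as added). Lipid droplet fluorescence (488 nm excitation, 500-530 nm channel) was read by laser-scanning cytometry and normalized to 20 uM Triacsin C.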

Experiment [13] deals with Dual specificity protein kinase CLK4 (Homo sapiens) (UniProt Q9HAZ1). Kind of experiment: qHTS Assay for Inhibitors of CDC-like Kinase 4 (Kinase-Glo Assay) (AID 1770). Note: nearly all actives have a fitted effect of over 65% in size. Note: potency is the fitted concentration of half-maximal effect. As to conditions: recombinant Clk4, Kinase-Glo ATP depletion luminescence; series mostly up to 66.7 µM. A digest of the protocol: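 Substrate mix (RS peptide 100 uM, ATP 1 uM) dispensed, compound pinned in, then Clk4 added to 25 nM final. Incubated 4.5 h at RT; Kinase-Glo reagent added, luminescence read after 5 min.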
Dual specificity protein kinase CLK4 (Homo sapiens), sequence (Q9HAZ1 whole entry, looked up): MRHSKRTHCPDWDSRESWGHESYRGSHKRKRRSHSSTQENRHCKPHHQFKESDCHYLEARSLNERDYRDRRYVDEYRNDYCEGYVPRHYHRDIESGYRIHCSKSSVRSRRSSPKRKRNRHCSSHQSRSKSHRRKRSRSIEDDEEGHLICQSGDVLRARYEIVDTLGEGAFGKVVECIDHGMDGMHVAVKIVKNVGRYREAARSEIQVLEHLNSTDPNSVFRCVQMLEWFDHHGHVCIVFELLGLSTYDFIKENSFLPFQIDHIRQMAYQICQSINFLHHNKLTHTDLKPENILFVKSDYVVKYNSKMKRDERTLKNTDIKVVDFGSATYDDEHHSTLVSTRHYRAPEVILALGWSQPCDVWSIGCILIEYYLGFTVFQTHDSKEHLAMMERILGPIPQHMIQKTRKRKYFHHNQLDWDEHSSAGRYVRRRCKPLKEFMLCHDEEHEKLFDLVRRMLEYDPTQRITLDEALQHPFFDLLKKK

For experiment [14] the target is unchanged. Kind of experiment: qHTS Assay for Inhibitors of CDC-like Kinase 4 (ADP-Glo Assay) (AID 1771). Note: nearly all actives have a fitted effect of over 70% in size. Note: potency is the fitted concentration of half-maximal effect. As to conditions: recombinant CLK4, ADP-Glo luminescence; series mostly up to 80 µM. The method, boiled down: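 Luminescence from ADP-Glo reports ADP produced by 25 nM Clk4 acting on 100 uM RS repeat peptide with 1 uM ATP over 1 hr at room temperature; residual ATP is depleted before ADP is converted to ATP for detection.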

The target in experiment [15] is Ubiquitin carboxyl-terminal hydrolase 1 (Homo sapiens) (UniProt O94782). Kind of experiment: Inhibitors of USP1/UAF1: Pilot qHTS (AID 504865).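 Note: rhodamine fluorescence freed from ubiquitin-rhodamine substrate followed over time; top concentration of the series differs between compounds; % is set by controls: 0 for no effect and ±100 for the full control effect; nearly all actives have a fitted effect of over 35% in size.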 As to conditions: purified USP1/UAF1, Ub-rhodamine cleavage fluorescence; series mostly up to 54.9 µM. The method, boiled down:
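In 50mM HEPES pH 7.8 containing 0.5mM EDTA, 1mM TCEP, 0.1 mg/ml BSA and 0.01% Tween-20, 1nM USP1/UAF1 is exposed to compound for 15 min, then Ub-Rho (150nM final) is added and fluorescence is read over time.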

The nature of experiment [16]: Primary qHTS for small molecule stabilizers of the endoplasmic reticulum resident proteome: Secreted ER Calcium Modulated Protein (SERCaMP) assay (AID 1508630). Note: % is set by controls: 0 for no effect and ±100 for the full control effect. Conditions: SH-SY5Y GLuc-SERCaMP (Gaussia luciferase released on ER calcium loss) secretion, thapsigargin, luminescence; series mostly up to 38.4 µM. A digest of the protocol: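 GLuc-SERCaMP-expressing SH-SY5Y cells, pretreated 16 h with compound, are challenged with thapsigargin to empty ER calcium stores; after 4 h, coelenterazine is added directly to the medium and luminescence is imaged.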

The target in experiment [17] is Dual specificity protein kinase CLK4 (Homo sapiens) (UniProt Q9HAZ1). The experiment can be described thus: qHTS Assay for Inhibitors of CDC-like Kinase 4 (ADP-FP Assay) (AID 1795). Note: potency is the fitted concentration of half-maximal effect; nearly all actives have a fitted effect of over 60% in size. As to conditions: Transcreener ADP fluorescence polarization; series mostly up to 50 µM. A digest of the protocol:
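Clk4 6.25 nM; RS peptide 100 uM; ATP 1 uM; 25 mM Tris pH 7.5, 10 mM MgCl2; 1 h reaction. ADP detected via antibody/orange tracer FP displacement; TG003 positive control.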

Setting [18] is: measured here: cell count channel max response.
Where [19] appears, read: measured here: lipid channel max response.

Ubiquitin carboxyl-terminal hydrolase 1 (Homo sapiens), sequence (O94782 whole entry, looked up): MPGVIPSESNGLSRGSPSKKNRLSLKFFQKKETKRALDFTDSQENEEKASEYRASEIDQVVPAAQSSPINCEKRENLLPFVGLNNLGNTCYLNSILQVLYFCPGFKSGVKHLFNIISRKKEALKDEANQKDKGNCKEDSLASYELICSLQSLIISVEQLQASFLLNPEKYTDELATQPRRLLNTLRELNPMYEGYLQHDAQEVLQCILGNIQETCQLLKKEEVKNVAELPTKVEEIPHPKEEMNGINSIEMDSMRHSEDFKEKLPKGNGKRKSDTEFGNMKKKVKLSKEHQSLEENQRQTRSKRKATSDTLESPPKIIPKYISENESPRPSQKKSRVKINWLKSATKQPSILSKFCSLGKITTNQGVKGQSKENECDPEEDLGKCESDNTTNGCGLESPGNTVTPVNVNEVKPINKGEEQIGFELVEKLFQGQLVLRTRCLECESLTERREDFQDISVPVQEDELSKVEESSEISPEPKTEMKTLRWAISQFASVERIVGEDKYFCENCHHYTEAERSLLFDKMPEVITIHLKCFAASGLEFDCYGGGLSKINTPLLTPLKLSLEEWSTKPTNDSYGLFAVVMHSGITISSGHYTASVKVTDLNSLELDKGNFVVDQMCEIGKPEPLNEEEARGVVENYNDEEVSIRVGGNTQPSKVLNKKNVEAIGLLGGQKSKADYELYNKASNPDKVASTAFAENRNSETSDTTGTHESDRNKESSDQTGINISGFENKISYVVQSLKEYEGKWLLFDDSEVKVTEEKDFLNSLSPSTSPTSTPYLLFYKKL
3',5'-cyclic-AMP phosphodiesterase 4B (Homo sapiens), sequence (Q07343 whole entry, looked up): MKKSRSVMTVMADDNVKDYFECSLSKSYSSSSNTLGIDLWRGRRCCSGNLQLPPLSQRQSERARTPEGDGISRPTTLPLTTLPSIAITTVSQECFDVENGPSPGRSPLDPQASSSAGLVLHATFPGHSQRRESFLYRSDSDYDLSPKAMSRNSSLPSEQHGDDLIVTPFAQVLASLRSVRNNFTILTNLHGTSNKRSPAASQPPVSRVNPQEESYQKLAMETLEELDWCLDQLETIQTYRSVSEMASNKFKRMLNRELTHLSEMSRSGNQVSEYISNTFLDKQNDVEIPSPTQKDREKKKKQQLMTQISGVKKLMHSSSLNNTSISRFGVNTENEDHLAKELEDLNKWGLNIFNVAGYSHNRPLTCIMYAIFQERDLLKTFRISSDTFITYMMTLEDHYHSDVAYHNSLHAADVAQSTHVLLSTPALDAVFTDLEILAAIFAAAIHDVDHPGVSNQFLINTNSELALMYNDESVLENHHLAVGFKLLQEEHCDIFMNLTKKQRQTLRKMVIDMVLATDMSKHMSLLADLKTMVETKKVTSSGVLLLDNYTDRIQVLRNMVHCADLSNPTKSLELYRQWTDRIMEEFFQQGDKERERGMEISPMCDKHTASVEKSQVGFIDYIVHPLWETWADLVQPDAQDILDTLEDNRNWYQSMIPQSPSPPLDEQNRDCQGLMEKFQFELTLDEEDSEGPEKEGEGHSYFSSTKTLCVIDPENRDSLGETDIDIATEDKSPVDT
Lysosomal acid glucosylceramidase (Homo sapiens), sequence (P04062 whole entry, looked up): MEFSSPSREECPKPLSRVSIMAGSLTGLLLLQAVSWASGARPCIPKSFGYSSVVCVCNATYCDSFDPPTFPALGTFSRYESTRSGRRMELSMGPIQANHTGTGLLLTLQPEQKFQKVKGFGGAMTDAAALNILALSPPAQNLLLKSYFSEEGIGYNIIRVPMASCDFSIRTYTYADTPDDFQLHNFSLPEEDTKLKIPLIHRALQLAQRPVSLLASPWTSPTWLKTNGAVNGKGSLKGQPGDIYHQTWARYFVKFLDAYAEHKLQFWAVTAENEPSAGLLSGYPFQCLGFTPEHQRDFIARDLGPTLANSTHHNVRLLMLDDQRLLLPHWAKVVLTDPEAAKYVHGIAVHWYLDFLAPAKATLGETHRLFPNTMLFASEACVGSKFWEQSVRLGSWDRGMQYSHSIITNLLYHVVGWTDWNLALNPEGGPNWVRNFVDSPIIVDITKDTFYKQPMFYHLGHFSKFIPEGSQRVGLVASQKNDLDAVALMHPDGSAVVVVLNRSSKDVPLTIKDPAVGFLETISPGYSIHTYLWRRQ
Cytochrome P450 1A2 (Homo sapiens), sequence (P05177 whole entry, looked up): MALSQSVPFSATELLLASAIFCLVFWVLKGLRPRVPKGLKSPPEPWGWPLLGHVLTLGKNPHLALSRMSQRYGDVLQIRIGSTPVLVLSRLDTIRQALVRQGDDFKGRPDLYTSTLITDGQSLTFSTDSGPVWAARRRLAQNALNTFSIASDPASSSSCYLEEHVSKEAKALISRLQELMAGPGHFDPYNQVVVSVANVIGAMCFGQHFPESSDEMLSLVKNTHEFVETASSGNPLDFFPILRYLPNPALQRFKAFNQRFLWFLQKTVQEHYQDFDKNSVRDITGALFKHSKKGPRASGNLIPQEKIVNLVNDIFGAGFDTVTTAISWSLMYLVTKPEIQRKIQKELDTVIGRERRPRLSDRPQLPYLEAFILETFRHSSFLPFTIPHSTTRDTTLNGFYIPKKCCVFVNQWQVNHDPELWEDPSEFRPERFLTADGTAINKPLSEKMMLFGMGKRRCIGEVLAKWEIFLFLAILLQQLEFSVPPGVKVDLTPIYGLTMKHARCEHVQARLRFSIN

Consider `CN(C)c1ccc(-c2ccc3ncnc(N(C)C)c3c2)cc1`, for which the Potency in [1] was > 11.4 µM (inactive); in experiment [3], 0.158 µM (active); in [6] it was > 46 µM (inactive); in experiment [7] it was > 46 µM (inactive); in experiment [10], 6.31 µM (active); in experiment [13] it was 3.55 µM (active). Moreover, the Potency in experiment [14] was 8.91 µM (active). Moreover, the values for the activity change, negative = inhibition in [2], in experiment [4] and in experiment [12] were -10.3% (inactive), -14.1% (inactive) and 1.7% (inactive), respectively. Also, the activity, negative = inhibition in experiment [5] is -0.741% (inactive). In addition, in experiment [8], the result was inactive. Also, the Potency entry in experiment [9], in experiment [11], in experiment [15] and in experiment [16] was “inactive” each time. The max response in experiment [12] (setting [18]) worked out at 9.5%; in experiment [12] (setting [19]), 8.94%.

Regarding `CN(C)C(=O)c1ccc(-c2cc(NCc3cccnc3)ncn2)cc1`, the Potency is > 11.4 µM (inactive) in experiment [1]; 20 µM (active) in experiment [3]; > 46 µM (inactive) in experiment [6]; > 46 µM (inactive) in [7]; 15.8 µM (active) in experiment [13]; 14.1 µM (active) in experiment [14]. The activity change, negative = inhibition is 11.8% (inactive) in experiment [2], 21.1% (inactive) in experiment [4] and 3.91% (inactive) in experiment [12]. In addition, the activity, negative = inhibition in [5] was 21.7% (inactive). Also, the compound was classed as inactive in [8]. Also, the Potency entry in [9], in experiment [11], in [15] and in experiment [16] was “inactive” in each case. The max response in experiment [12] (setting [18]) stood at 24.7%; in experiment [12] (setting [19]), 22.9%.

Take `O=c1cnc2cncnc2n1Cc1ccc(F)cc1`: the Potency was > 11.4 µM (inactive) in experiment [1], > 9.22 µM (inactive) in experiment [6] and > 46 µM (inactive) in experiment [7]. In addition, the activity change, negative = inhibition is 8.77% (inactive) in [2], -27.6% (inactive) in experiment [4] and -2.55% (inactive) in experiment [12]. In experiment [5], the activity, negative = inhibition is -8.63% (inactive). Moreover, the call in experiment [8] was inactive. Further, the Potency result in [11], in experiment [13], in experiment [14], in experiment [15] and in experiment [16] was “inactive” each time. Also, the max response is -3.3% in experiment [12] (setting [18]) and -6.15% in experiment [12] (setting [19]).

Regarding `Clc1ccccc1-c1ccc2ncnc(N3CCNCC3)c2c1`, the Potency in experiment [1] is > 11.4 µM (inactive); in experiment [3], 2 µM (active); in [6], > 46 µM (inactive); in experiment [7], > 46 µM (inactive); in [13], 15.8 µM (active); in [14] it was 28.2 µM (active). The results for the activity change, negative = inhibition in [2], in experiment [4] and in [12] were 19.1% (inactive), -4.54% (inactive) and 5.35% (inactive), respectively. Also, in experiment [5], the activity, negative = inhibition was 5.5% (inactive). Further, the result in experiment [8] was inactive. The Potency result in experiment [9], in experiment [11], in [15] and in experiment [16] was “inactive” in each case. Besides, the figures for the max response in experiment [12] (setting [18]) and in [12] (setting [19]) were 26.7% and 32.3%, respectively.

For the compound `COc1ccccc1CNc1cc(-c2c(C)noc2C)ncn1`, the Potency was > 11.4 µM (inactive) in experiment [1]; 5.01 µM (active) in [3]; > 46 µM (inactive) in experiment [6]; > 46 µM (inactive) in [7]; 15.8 µM (active) in [13]; 17.8 µM (active) in experiment [14]. The activity change, negative = inhibition in experiment [2] was 14.8% (inactive); in experiment [4], -3.28% (inactive); in experiment [12] it was 10.8% (inactive). In addition, the activity, negative = inhibition in experiment [5] is -4.72% (inactive). For the same compound, the call in experiment [8] was inactive. Also, the Potency entry in experiment [9], in experiment [11], in experiment [15] and in experiment [16] was “inactive” in each case. The max response in [12] (setting [18]) came out at 30%; in [12] (setting [19]), 41.7%.

On to `COCCNc1ncnc2ccc(-c3ccccc3C)cc12`, for which the figures for the activity change, negative = inhibition in [2], in experiment [4] and in experiment [12] were -10.5% (inactive), 10.4% (inactive) and -6.26% (inactive), respectively. Moreover, the activity, negative = inhibition in [5] was -16.2% (inactive). Also, the Potency in experiment [7] was > 46 µM (inactive); in experiment [13], 14.1 µM (active); in experiment [14], 8.91 µM (active); in experiment [17] it was 11.2 µM (active). Further, in experiment [8], the call was inactive. Also, the max response in experiment [12] (setting [18]) is -10.5%; in experiment [12] (setting [19]), -19.3%. Besides, the Potency entry in experiment [15] and in [16] was “inactive” throughout.
